# PubChem BioAssay AID1240 (Sanford-Burnham Center for Chemical Genomics, 2008)
# Among all 50,000 compounds or so, about 800 (1.6%) showed an effect of 50% or more. Shown is part of a subset that was picked to be rich in strong results.
# Biological target: Bcl-2-like protein 10 (Homo sapiens) (UniProt Q9HD36)
# Experiment: TR3 peptide-Bcl-B binding displacers, biochemical primary FP assay, phenotype converters (AID 1240);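 note: 0% = Bcl-B with tracer peptide and DMSO and 100% = tracer peptide lacking Bcl-B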
# Settings: GST-Bcl-B / FITC-TR3 peptide fluorescence polarization; stronger effect = higher value; compound at 3.75 mg/L
# Sequence of Bcl-2-like protein 10 (Homo sapiens) (Q9HD36 whole entry, looked up): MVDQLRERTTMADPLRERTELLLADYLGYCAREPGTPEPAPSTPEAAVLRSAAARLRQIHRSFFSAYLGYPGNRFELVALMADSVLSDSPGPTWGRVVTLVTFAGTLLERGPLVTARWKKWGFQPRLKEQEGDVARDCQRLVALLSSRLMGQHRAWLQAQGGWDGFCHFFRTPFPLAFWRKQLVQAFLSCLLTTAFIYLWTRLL
row,Compound,displacement [%]
1,COc1ccc(-n2c(O)c(C=Nc3ccc(Cl)cc3)c(=O)[nH]c2=O)cc1,14.3
2,O=c1nc(/C=C/c2cc3c(cc2Br)OCO3)cc(C(F)(F)F)[nH]1,115
3,CSc1ccc(/C=c2\sc3nc4ccccc4n3c2=O)cc1,7.3
4,CC(=O)n1cc(/C=C2\Sc3ccccc3C2=O)c(-c2ccccc2)n1,145
5,NS(=O)(=O)c1cccc(NC(=O)c2cccs2)c1,1.4
6,CCCOc1ccc(C2=NNC(=O)CC2)cc1,3.6
7,COC1C(C)=C(c2ccccc2F)C(=O)N1Cc1ccccc1 (configuration not stated),14.3
8,Cn1c(=O)c(C2=NS(=O)(=O)c3ccccc3N2)c(O)c2ccccc21,2.1
9,Cc1ccc(C(=O)Nc2c(C(=O)N3CCC(Cc4ccccc4)CC3)cnn2-c2ccccc2)cc1,-8.3
10,CC1=C(C(=O)OC2CCCC2)C(c2ccc(Cl)cc2)NC(=O)N1 (configuration not stated),7.3
11,CN1CCN(C(=O)c2cnn3c(C(F)(F)F)cc(-c4ccco4)nc23)CC1,6.4
12,COc1ccc(C=C2C(=O)c3ccccc3C2=O)c(O)c1,18.4
13,O=C(Nc1cc(Cl)cc(Cl)c1)c1ccc(CN2CCc3ccccc3C2)cc1,-3.7
14,COc1ccc(/C=C2\SC(=NCc3ccccc3)N(Cc3ccccc3)C2=O)cc1C(=O)O,78
15,COc1cc(/C=N/NC(=O)/C(=C\C=C\c2ccccc2)NC(=O)c2ccccc2)cc(OC)c1O,-2.3
16,O=C1NC(=O)N(c2ccc(Br)cc2)C(=O)/C1=C/c1ccc(-c2cccc([N+](=O)[O-])c2)o1,138
17,Cc1ccccc1-n1c(C)cc(/C=N/NC(=O)CN2CCOCC2)c1C,-22.2
18,CSc1ccc(CN2CCN(C(=O)c3ccco3)CC2)cc1,-13.1
19,Cc1cccc(N2C(=O)CC(SC(=N)N3N=C(c4cccs4)CC3c3ccc(Br)cc3)C2=O)c1 (configuration not stated),5.6
20,O=C1C(=Cc2ccc(I)o2)C(=O)c2ccccc21,37.1
21,Cc1cccc(C(=O)NNC2=CC(=O)CC(C)(C)C2)c1O,37.5
22,Cc1no[n+]([O-])c1COc1cccc(/C=C2\SC(=S)NC2=O)c1,-27.6

row,Compound,displacement [%]
1,COc1cccc(/C=C2/N=C(c3ccc(NC(C)=O)cc3)OC2=O)c1,33.2
2,NC(=O)c1cccc(N=Cc2cc(Cl)cc(Cl)c2O)c1,145
3,CCOC(=O)C1=C(C)N=c2s/c(=C\c3cccs3)c(=O)n2C1c1cccc(OC)c1 (configuration not stated),12.9
4,CC(NC(=O)CN(c1cccc(C(F)(F)F)c1)S(C)(=O)=O)c1ccccc1 (configuration not stated),0.7
5,O=C(/C=C/c1ccc(-c2cccc([N+](=O)[O-])c2)o1)Nc1ccc(Cl)cc1,4.5
6,Cc1sccc1/C=N/NC(=O)C1CC1,3
7,COc1ccc(/C=C2\C(=O)NC(=O)N(c3cccc(Br)c3)C2=O)cc1OC,120
8,Cc1cccn2c(=O)c(/C=N/NC(=O)c3ccccc3O)c(N3CCCCC3)nc12,130
9,COC(=O)c1cccc(S(=O)(=O)N2CCOCC2)c1,-16
10,CN1C(=O)/C(=C\c2ccc(OCCOc3ccc([N+](=O)[O-])cc3)cc2)SC1=S,-0.4
11,COc1ccc(N2CC(C(=O)N/N=C/c3cccs3)CC2=O)cc1 (configuration not stated),65
12,O=c1c2c(nc3cc(-c4cccs4)[nH]n13)CCCC2,20.5
13,CC(=O)NC1=NC(=O)/C(=C\c2cccc(F)c2)S1,-29.1
14,CCOn1c(=O)c(-c2ccccc2)[n+]([O-])c2ccccc21,18.9
15,CCc1ccccc1NC(=O)/C(C#N)=C\c1ccc(Sc2ccccc2)o1,-12.2
16,Cc1cccc(CN2CCN(Cc3ccncc3)CC2)c1,-1.1
17,Cc1n[nH]c(C)c1Sc1ccccc1N=Cc1cc(Cl)ccc1O,0
18,Cc1ccc2c(c1)NC(c1ccc(Cl)cc1Cl)C1=C(CC(C)(C)CC1=O)N2 (configuration not stated),13.5
19,c1cc2c(cc1NC1CCCCC1)OCO2,130
20,CC(=O)Nc1ccccc1NC(=O)COc1ccccc1C,11.1
21,CCCCNc1ccc2c3c(cc(=O)n2C)-c2ccccc2C(=O)c13,129
22,O=C(Nc1ccc2nn(-c3ccc(F)cc3)nc2c1)c1ccc(-c2ccc([N+](=O)[O-])cc2)o1,8.2

row,Compound,displacement [%]
1,O=C1ON=C(c2ccc(Cl)cc2)/C1=C/c1ccc(O)cc1,4.4
2,Cc1ccc([N+](=O)[O-])cc1-c1ccc(/C=C2/C(=O)NC(=O)N(c3ccccc3)C2=O)o1,82.8
3,CSc1ccc(/C=C(\NC(=O)c2ccc(C)cc2)C(=O)Nc2cccc(F)c2)cc1,127
4,COc1ccccc1NC(=O)c1cccc2c(Br)cccc12,-5.4
5,COC(=O)CCN1C(=O)/C(=C\c2cc(Br)c(O)c(OC)c2)SC1=S,53.8
6,O=C(NC1C2CC3CC(C2)CC1C3)c1ccccc1F (configuration not stated),4.9
7,CCCC1=NN2C(=N)/C(=C/c3ccc(-c4ccc(C(=O)OCC)cc4)o3)C(=O)N=C2S1,164
8,O=C(c1cccc(F)c1)N1CCN(C(=O)c2cccc(Cl)c2)CC1,-18.6
9,CCc1nn2c(N)c(C=C3C=CC(=O)C=C3)c(=O)nc2s1,1.9
10,O=C1/C(=C/C=C/c2ccccc2)SC(=S)N1Cc1ccco1,99.7
11,COc1ccc(OC)c(/C=C(\C#N)c2ccc([N+](=O)[O-])cc2)c1,4
12,O=[N+]([O-])c1cc(C(F)(F)F)ccc1N/N=C/c1ccc(F)cc1,6.3
13,CCN1CCN(CC(O)CN2CCn3c4c(c5cc(C)ccc53)CCCC42)CC1 (configuration not stated),24.7
14,N#C/C(=C\c1ccc(-c2ccc(Cl)cc2)o1)c1ccccc1,130
15,CN1C(=O)NC(=O)/C(=C/c2ccc(-c3cccc(Cl)c3)o2)C1=O,81.5
16,O=C(CN1C(=O)c2ccc([N+](=O)[O-])cc2C1=O)N1CCCCC1,-9.1
17,COc1cc(C(=O)N2CCN(Cc3cccc(C(F)(F)F)c3)CC2)cc(OC)c1OC,3.1
18,COc1cccc(C2NC(=O)NC(C)=C2C(=O)Nc2ccccc2C)c1 (configuration not stated),4.3
19,O=c1oc(-c2ccco2)nc2ccc(Cl)cc12,13.6
20,CN(C)c1ccc(/C=C2\SC(=Nc3ccc(O)cc3)NC2=O)cc1,50.9
21,O=C(NCc1cccs1)c1sc2cc(F)ccc2c1Cl,-3.8
22,Cc1c(NC(=O)c2cccs2)cccc1-c1nc2ncccc2o1,3.8

row,Compound,displacement [%]
1,CCOC(=O)c1ccc(-c2ccc(/C=C3/SC(N)=NC3=O)o2)cc1,-27.3
2,CCOC(=O)c1ccccc1NC(=O)CN(c1ccc(Br)cc1)S(C)(=O)=O,-5
3,O=C1CC(c2ccccc2)CC(O)=C1C=Nc1ccc(Br)cc1 (configuration not stated),-3.8
4,O=C(CCCN1C(=O)/C(=C\c2ccc(F)cc2)SC1=S)Nc1ccccc1O,-12.5
5,COc1ccc(N2C(=O)NC(=O)/C(=C/c3cccc(O)c3)C2=O)cc1,-6.3
6,CC1=C(C(=O)OC(C)C)C(c2ccc(F)cc2)C(C(=O)OC(C)C)=C(C)N1,54.7
7,O=C(NC1CCN(Cc2ccccc2)CC1)c1ccc(F)cc1,2.6
8,COc1ccccc1OCCOc1cccc(/C=C2/SC(=S)N(C)C2=O)c1,95.5
9,Cc1oc2ccc(OCc3ccccc3Cl)cc2c1C(=O)O,5.8
10,O=C(CC1S\C(=N/N=C/C=C/c2ccccc2)NC1=O)Nc1ccc(C(=O)O)cc1 (configuration not stated),41.6
11,Cc1cc(Nc2ccccc2)n2c(nc3ccccc32)c1C#N,-2.8
12,O=C(Nc1ccc(Br)cc1)c1ccccc1C(F)(F)F,23.2
13,CSc1ccccc1NC(=O)c1ccc([N+](=O)[O-])cc1,10.7
14,Nn1c(Nc2ccccc2)nc2ccccc2c1=O,-15.5
15,O=C(NC(=S)NC1CCSC1=O)c1ccco1 (configuration not stated),1
16,COc1ccccc1/C=C/C(=O)c1ccc(F)cc1,-0.2
17,COc1ccccc1NC(=O)c1cc(-c2cccs2)nc2ccccc12,-3.7
18,CCOc1cc(/C=c2\sc3nc4ccccc4n3c2=O)ccc1OCCOc1ccc(Br)cc1,19
19,CCOC(=O)C1C(=O)NCC2CCCC21 (configuration not stated),4.6
20,CC(=O)NCCc1c(C)n(Cc2ccccc2)c2ccccc12,20.2
21,Cc1cccc(N2CCN(C(=O)Nc3ccc(Cl)c(Cl)c3)CC2)c1C,-0.9
22,COc1ccc(C(=O)N2CCN(Cc3ccccc3F)CC2)cc1OC,56

row,Compound,displacement [%]
1,CC(C)C(=O)Nc1ccc(Cl)cc1C(=O)O,8.1
2,COC(=O)c1c(NC(=O)c2ccco2)sc2c1CCC(C)C2 (configuration not stated),0.1
3,C=C(C)COc1ccccc1/C=C1\N=C(c2cccs2)OC1=O,0.7
4,N#C/C(=C\c1cn(CC(=O)Nc2ccccc2)c2ccccc12)C(=O)Nc1ccccc1,-36.7
5,CCOC(=O)C1=C(C)N=c2s/c(=C\C=C\c3ccccc3)c(=O)n2C1c1ccc(OC(C)=O)cc1 (configuration not stated),16.9
6,O=C1/C(=C/c2cn(-c3ccccc3)nc2-c2cccs2)SC(=S)N1C1CCS(=O)(=O)C1 (configuration not stated),100
7,COc1ccc(-c2csc(/C(C#N)=C/c3ccc(C)o3)n2)cc1OC,-31.7
8,O=C(O)c1ccc(-c2ccc(C=C3C(=O)c4ccccc4C3=O)o2)cc1Cl,25.2
9,N=C1S/C(=C\c2ccc3c(c2)OCO3)C(=O)N1c1ccc(F)cc1,2.6
10,Cc1ccc(C(=O)NCCCN2CCOCC2)c2ccccc12,-1.8
11,CCN1C(=O)/C(=C\c2cccc(OCCOc3cccc(OC)c3)c2)SC1=S,3.4
12,CCN(Cc1ccccc1)C(=O)c1ccccc1[N+](=O)[O-],-11.3
13,CCC1=NN2C(=N)/C(=C/c3ccc4c(c3)OCO4)C(=O)N=C2S1,3
14,CCOC(=O)C1=C(C)N=c2s/c(=C\c3cccc(OC)c3O)c(=O)n2C1c1ccccc1 (configuration not stated),-0.2
15,Cc1cccc(OCC(=O)Nc2ccc(C)c(C)c2)c1,-13.9
16,COC(=O)c1c(N)sc(C)c1-c1ccc(C)cc1C,-10.6
17,COc1ccc(OC)c(/C=C2/C=C(c3ccccc3)OC2=O)c1,-24.5
18,COc1ccc(-c2ccc(/C=C3/C(=O)NC(=O)N(c4ccccc4)C3=O)o2)c([N+](=O)[O-])c1,78.3
19,Cc1onc(-c2c(F)cccc2Cl)c1C(=O)NCc1ccc(Cl)cc1,-6.9
